YjeE inh = qHTS Assay for Inhibitors of YjeE; tRNA threonylcarbamoyladenosine biosynthesis protein TsaE (Escherichia coli (strain …; purified YjeE enzyme, qHTS inhibition assay; Potency, µM; hit rate 0.05% among 71,000; AID 605, 2007
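Fluorescence polarization of a BODIPY Texas Red–ADP probe (2 uM) bound to purified YjeE (10 uM) was read after 15 min room-temperature incubation with compounds. Loss of polarization marks inhibitors; ADP serves as titrated control.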
Pol III holo inh = qHTS Assay for Inhibitors of DNA Polymerase III Holoenzyme System; reconstituted DNA polymerase III holoenzyme replication, biochemical; Potency, µM (titrated, usually from 57.1 µM); hit rate 0.25% among 71,000
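Reconstituted *E. coli* holoenzyme (0.35 nM Pol III, 1 nM beta, 154 nM SSB, 2 nM primase) was preincubated with compound for 15 min at RT. Synthesis on 1.4 nM ssM13Gori ran 35 min, then was stopped with PicoGreen/EDTA and read as dsDNA fluorescence.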
ALOX15 inhib = qHTS Assay for Inhibitors of 15-hLO (15-human lipoxygenase); AID 887, 2007; purified 15hLO-1, xylenol orange hydroperoxide absorbance; Polyunsaturated fatty acid lipoxygenase ALOX15 (Homo sapiens), P16050; Potency, µM (top dose mostly 57.1 µM), actives largely listed as inhibitors; hit rate 1.4% among 74,000; also: nearly all actives have a fitted effect of over 55% in size
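Compounds were preincubated 15 min at room temperature with 40 nM purified human enzyme (25 mM Hepes pH 7.5, 0.01% Triton X-100); 50 uM arachidonic acid reacted 6 min. Fe-xylenol orange detection, 30 min, absorbance ratio 573/405 nm.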
Hsp90 Hop PPI = qHTS Assay for Disrupters of an Hsp90 Co-Chaperone Interaction; hit rate 0.44% among 71,000; Potency, µM (titrated, usually from 57 µM); AlphaScreen TPR2A-His6 binding biotin-Hsp90 C-terminal peptide; AID 595, 2007; Hsp90 C-terminal peptide / TPR2A (Hop) interaction, human; active = well fitted curve in either direction with a large enough effect; inconclusive = small, poorly fitted or top-dose-only effect, or another doubt
ERK AVP block = qHTS Assay for Inhibitors of the ERK Signaling Pathway using a Homogeneous Screening Assay | HEK293-V1b, vasopressin-stimulated pERK AlphaScreen | Potency, µM (highest dose often 57.5 µM), actives largely listed as inhibitors | hit rate 0.99% among 72,000; also: nearly all actives have a fitted effect of over 55% in size
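qHTS, compounds titrated on V1b-expressing HEK293 cells. Preincubation 30 min at 37C, vasopressin 25 nM for 5 min, lysis 10 min, bead incubation 5 hr at room temperature.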
Tau fil binding = qHTS Assay for Tau Filament Binding | Microtubule-associated protein tau (Homo sapiens), P10636 | recombinant tau filaments, thioflavin S fluorescence, 15 h; filaments grown with octadecylsulfate alongside compound | Potency, µM (highest dose often 57.1 µM) | hit rate 2% among 71,000;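 also: actives lower thioflavin S fluorescence by blocking filaments or displacing dye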
Target sequence (P10636 whole entry, looked up): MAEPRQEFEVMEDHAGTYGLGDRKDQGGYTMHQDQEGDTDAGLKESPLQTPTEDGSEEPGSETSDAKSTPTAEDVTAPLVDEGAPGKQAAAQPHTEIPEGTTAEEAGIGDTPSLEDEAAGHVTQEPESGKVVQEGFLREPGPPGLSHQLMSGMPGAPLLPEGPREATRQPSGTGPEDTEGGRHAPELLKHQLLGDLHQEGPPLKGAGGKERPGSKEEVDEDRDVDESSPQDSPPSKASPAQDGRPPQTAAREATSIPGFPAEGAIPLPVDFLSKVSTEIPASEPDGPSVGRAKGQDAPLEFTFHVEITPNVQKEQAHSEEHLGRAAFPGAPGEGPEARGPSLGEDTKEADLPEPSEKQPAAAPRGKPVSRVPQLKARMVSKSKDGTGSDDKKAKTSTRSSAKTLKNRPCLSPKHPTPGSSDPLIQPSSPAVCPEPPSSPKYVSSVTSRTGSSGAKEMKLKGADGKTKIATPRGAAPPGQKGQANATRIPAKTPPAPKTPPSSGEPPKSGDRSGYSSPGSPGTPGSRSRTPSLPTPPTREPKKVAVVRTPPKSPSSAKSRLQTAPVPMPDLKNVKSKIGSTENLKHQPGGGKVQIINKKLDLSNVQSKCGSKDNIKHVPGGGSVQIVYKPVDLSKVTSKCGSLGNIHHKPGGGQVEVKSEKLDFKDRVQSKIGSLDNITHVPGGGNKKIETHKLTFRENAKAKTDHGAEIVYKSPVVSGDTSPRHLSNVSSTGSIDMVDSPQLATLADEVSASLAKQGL
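Assay mix: 1 uM His-tagged tau, 30 uM sodium octadecylsulfate, thioflavine S dye in HEPES/NaCl/DTT buffer. Compound is added prior to the inducer. Fluorescence after 15 h at 37 C.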
Large screens that a line does not name were inactive; ! = not confirmed by another sample. Only some compounds are listed: those with a hit (about 4.2% of all), similar ones and a draw of the others. Unless noted, calls follow the shape of the dose curve; as a rule, active = well fitted curve in the direction sought with a large enough effect; inconclusive = small, poorly fitted or top-dose-only effect, or another doubt; inactive = no such curve, though single readings can be large; an effect the other way counts as inactive or inconclusive.

O=C(Nc1cnn(Cc2ccccc2)c1)c1cc2nc(-c3ccco3)cc(C(F)(F)F)n2n1	none
Oc1[nH]c2ccccc2c1C=Nc1ccc2c(c1)OCCO2	ALOX15 inhib inconclusive, ERK AVP block 20µM, Tau fil binding inconclusive
CC(C)C(=O)N(Cc1cc2ccccc2[nH]c1=O)C(C)C	none
O=C(O)C1Cc2c([nH]c3ccccc23)C(c2ccc3c(c2)OCO3)N1 (stereo not drawn)	ALOX15 inhib 13µM
Cc1ccc2c(c1)[nH]c1c(N3CCN(Cc4ccccc4)CC3)ncnc12	ERK AVP block 16µM
CCc1ccc2oc(-c3cc(N)cc(C)c3O)nc2c1	Tau fil binding 13µM
COc1ccccc1N1CCN(S(=O)(=O)c2ccc3c4c(cccc24)C(=O)N3C)CC1	Tau fil binding 25µM
COc1cccc(Cn2c(=O)c(-c3ccccc3)nc3cnc(N(C)C)nc32)c1	Hsp90 Hop PPI 10µM
COc1ccc(-c2cc(-c3cccs3)c(C#N)c(SCC(=O)NCc3ccco3)n2)cc1	ALOX15 inhib inconclusive
CO[C@@]12C[C@@H](COC(=O)c3cncc(Br)c3)CN(C)[C@H]1Cc1cn(C)c3cccc2c13	Hsp90 Hop PPI 10µM!, ERK AVP block inconclusive, Tau fil binding inconclusive
COc1ccc(OCC(=O)Nc2cc(OC)cc(OC)c2)cc1	none
COc1ccc(CN(Cc2cc3cc4c(cc3[nH]c2=O)OCO4)C(=O)NC2CCCCC2)cc1	ALOX15 inhib 16µM, ERK AVP block inconclusive
N#Cc1c(-c2ccco2)cc(-c2cccnc2)nc1N	Pol III holo inh 32µM, ALOX15 inhib 7.9µM, Hsp90 Hop PPI inconclusive, ERK AVP block inconclusive
C[C@@H](NC(=O)/C(C#N)=C/c1ccc(O)c(O)c1)c1ccccc1	ALOX15 inhib inconclusive, ERK AVP block inconclusive
CC(=O)C1=C(C)NC(SCC(=O)c2ccccc2)=C(C#N)C1c1ccco1 (stereo not drawn)	ALOX15 inhib inconclusive
Cc1noc(C)c1CSc1nc2[nH]ncc2c(=O)n1-c1ccccc1	ERK AVP block 12.6µM
CN1C(=O)CC(N2CCC(c3nc4ccccc4[nH]3)CC2)C1=O (stereo not drawn)	Tau fil binding 20µM
Cc1ccc2nc(Nc3ccc4[nH]c(=O)[nH]c4c3)c(-n3nc(C)cc3C)nc2c1	Tau fil binding 0.631µM
CCS(=O)(=O)NCc1ccc2[nH]c3c(c2c1)CCCC3	ALOX15 inhib 0.4µM
CC1(C(=O)Nc2nccs2)Cc2ccccc2C(=O)O1 (stereo not drawn)	ALOX15 inhib inconclusive, ERK AVP block 25µM, Tau fil binding 13µM
Cn1c(=O)c2cc(S(=O)(=O)N3CCOCC3)ccc2n(C)c1=O	none
O=c1c2ccccc2nnn1CSc1nnc(Nc2ccccc2)s1	none
Cc1nnc2n(Cc3ccccc3)c(=O)c3c4c(sc3n12)CCCC4	none
COc1cccc(N2CCN(C(=O)c3ccc4nc(N5CCCCC5)sc4c3)CC2)c1	ERK AVP block 25.1µM
CSc1nnc2n(-c3ccccc3)c(=O)c3c4c(sc3n12)CCC4	ALOX15 inhib 2.5µM
Cc1ccc(O)c(-c2cc(-c3ccccc3C)[nH]n2)c1	ALOX15 inhib 15.8µM, Tau fil binding 25.1µM
Cc1cc(NC(=O)CCCC(=O)N(CC(=O)NC2CCCCC2)c2ccccc2)no1	Pol III holo inh inconclusive, ALOX15 inhib 25.1µM
COc1cc(NC(=O)c2cc(C(C)C)on2)cc(OC)c1OC	none
c1ccc2c(NCCN3CCOCC3)nc(-c3ccoc3)nc2c1	ERK AVP block inconclusive
Cn1cccc1Cc1nnc(SCC(=O)Nc2ccc3c(c2)OCO3)n1CCc1ccccc1	ALOX15 inhib inconclusive, ERK AVP block 15.8µM
O=C(CN(Cc1ccco1)C(=O)CNS(=O)(=O)c1ccc(F)cc1)NCc1ccc(F)cc1	none
COC(=O)c1cc2c([nH]c3ccccc32)c(C)n1	ERK AVP block 32µM
O=C(Nc1ccccc1)NC1CCN(Cc2nnnn2C2CCCCC2)CC1	none
CCc1ccc2oc(-c3cc(N)ccc3O)nc2c1	ALOX15 inhib inconclusive, Tau fil binding 25µM
COc1ccc(C2C(C(=O)N3CCCC3)c3cc(OC)c(OC)cc3C(=O)N2C)cc1 (stereo not drawn)	none
Cc1nc2ccc(-c3ccccc3)cc2o1	none
Nc1cc(-c2cccc(F)c2)nn1S(=O)(=O)c1cccc2nsnc12	Hsp90 Hop PPI inconclusive, Tau fil binding 16µM
CCOC(=O)c1ccc(NC(=O)Nc2ccc3c(c2)OCCO3)cc1	ERK AVP block 25.1µM
COc1ccc(C(=O)COC(=O)CN2CC(=O)Oc3ccccc32)cc1Br	Hsp90 Hop PPI 6.31µM
Cc1ccc(OCCCC(=O)Nc2ccc(N3CCOCC3)cc2)c(C)c1	Tau fil binding inconclusive
O=C1C2C3C=CC(C3=C3CCCCC3)C2C(=O)N1Cc1ccccc1 (stereo not drawn)	ERK AVP block inconclusive
CCOC(=O)N1CCN(c2nc(SC)nc3sc4c(c23)CC(C)(C)OC4)CC1	ALOX15 inhib inconclusive, Tau fil binding 15.8µM
Cc1ccccc1CNc1nc(N)n(-c2ccccc2)n1	ERK AVP block inconclusive
COc1ccc(CNC(=O)c2cc3c(=O)n4ccccc4nc3n(Cc3ccco3)c2=N)cc1	none
COc1ccc(-c2cc(C(F)(F)F)n3nc(C(=O)Nc4cc(C)on4)cc3n2)cc1OC	Tau fil binding 1.58µM
O=C(NCc1cccs1)c1ccc(Cl)s1	none
COc1ccccc1N1CCN(C/C=C/c2ccc(N(C)C)cc2)CC1	ALOX15 inhib 25µM, Hsp90 Hop PPI inconclusive, ERK AVP block 16µM, Tau fil binding inconclusive
CN(c1ccccc1C(=O)Nc1ccccc1C(=O)NCc1ccco1)S(C)(=O)=O	none
Cc1c(Cl)ccc2c1NC(=O)[C@]21[C@@H]2C(=O)N(Cc3ccccc3)C(=O)[C@@H]2[C@@H]2CCCN21	ALOX15 inhib inconclusive, Tau fil binding 25µM
Brc1ccc(-c2nn3c(-c4ccco4)nnc3s2)o1	Pol III holo inh 25µM, ALOX15 inhib 20µM
COc1cc(Cl)ccc1NC(=O)COc1ccccc1C(=O)N1CCN(c2ccc(O)cc2)CC1	ALOX15 inhib 25.1µM
O=C(O)[C@@H]1Cc2c([nH]c3ccccc23)[C@@H](CCCCO)N1	none
O=C(O)c1ccc(OCc2occc2C(=O)O)cc1	none
Cc1ccccc1Cn1nc(C)c(NC(=O)c2cc3n(n2)C(C(F)F)CC(C(F)F)N3)c1C (stereo not drawn)	none
CN(C)c1ccc(NC(=O)CN2CCC(C(=O)c3ccc(F)cc3)CC2)cc1	Tau fil binding 16µM
O=C1C(C=Nc2ccccc2O)=C(O)c2ccccc21	ERK AVP block inconclusive, Tau fil binding inconclusive
